# Test results from PubChem BioAssay (NCI).
# This is part of a sample that, as a whole, favours compounds with a hit. Of some 79,000 tested, about 15% had one in any assay. Values without a mark were called inactive. Calls of active or inactive are those of the source. Cut-off read from the data, not from the text of the source: active = growth inhibition above about 70%; inactive = the rest.
# Experiment: NCI Yeast Anticancer Drug Screen. Data for the sgs1 strain (AID 173);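 note: 0% = growth of vehicle-only control cultures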
# Conditions: S. cerevisiae sgs1 mutant, stronger effect = higher value
# Procedure: Growth inhibition of yeast strains with defined genetic alterations is measured as a screen for potential anti-cancer activity. Selected strains with alterations in DNA damage repair or cell cycle control were exposed to compounds and growth inhibition was measured relative to vehicle treated controls. The strain used in this assay is sgs1
SMILES,growth inhibition (at 1.2 µM),growth inhibition (at 3.7 µM),growth inhibition (at 11.0 µM),growth inhibition (at 33.0 µM),growth inhibition (at 100.0 µM)
CC(Br)C(=O)c1ccc2cc(Br)c3ccccc3c2c1 (stereo not given),3%,8%,14%,17%,17%
O=C(OCC=C1CCCC1)c1cc([N+](=O)[O-])cc([N+](=O)[O-])c1,-1%,4%,26%,97% (active),99% (active)
NC1=NS(=O)(=O)N=C(N)C1=Cc1ccc([N+](=O)[O-])o1,-15%,-10%,18%,45%,98% (active)
Nc1ccc2c(c1)C(=O)c1cccc(N)c1C2=O,-4%,3%,37%,79% (active),85% (active)
C=CC(C)(O)CCC1C(=C)C(O)CC2C(C)(C)CCCC12C (stereo not given),11%,23%,20%,53%,72% (active)
CCC(=O)c1cccc2ccccc12,1%,3%,4%,3%,14%
C=CCC1=C(C)C(OC(=O)/C=C/c2ccccc2)CC1=O (stereo not given),-9%,26%,6%,6%,53%
CCCCCCc1cc(C(=O)OC/C(C)=N/NC(N)=O)c2ccccc2n1,-4%,-4%,-6%,-5%,-4%
